The results in this text go back to ChEMBL document CHEMBL1961873, “Compounds: GSK PKIS; Assays: Nanosyn kinase panel” (2012).

Assay [1] concerns the target Tyrosine-protein kinase receptor UFO (Homo sapiens) (UniProt P30530). Particulars: at 1 µM.
For assay [2], the target named is Tyrosine-protein kinase Blk (Homo sapiens) (UniProt P51451). As to conditions: at 0.1 µM.
The target is the same in assay [3]. Particulars: at 1 µM.
In assay [4] the target is T1, Cytoplasmic tyrosine-protein kinase BMX (Homo sapiens) (UniProt P51813).
T1 sequence (whole entry): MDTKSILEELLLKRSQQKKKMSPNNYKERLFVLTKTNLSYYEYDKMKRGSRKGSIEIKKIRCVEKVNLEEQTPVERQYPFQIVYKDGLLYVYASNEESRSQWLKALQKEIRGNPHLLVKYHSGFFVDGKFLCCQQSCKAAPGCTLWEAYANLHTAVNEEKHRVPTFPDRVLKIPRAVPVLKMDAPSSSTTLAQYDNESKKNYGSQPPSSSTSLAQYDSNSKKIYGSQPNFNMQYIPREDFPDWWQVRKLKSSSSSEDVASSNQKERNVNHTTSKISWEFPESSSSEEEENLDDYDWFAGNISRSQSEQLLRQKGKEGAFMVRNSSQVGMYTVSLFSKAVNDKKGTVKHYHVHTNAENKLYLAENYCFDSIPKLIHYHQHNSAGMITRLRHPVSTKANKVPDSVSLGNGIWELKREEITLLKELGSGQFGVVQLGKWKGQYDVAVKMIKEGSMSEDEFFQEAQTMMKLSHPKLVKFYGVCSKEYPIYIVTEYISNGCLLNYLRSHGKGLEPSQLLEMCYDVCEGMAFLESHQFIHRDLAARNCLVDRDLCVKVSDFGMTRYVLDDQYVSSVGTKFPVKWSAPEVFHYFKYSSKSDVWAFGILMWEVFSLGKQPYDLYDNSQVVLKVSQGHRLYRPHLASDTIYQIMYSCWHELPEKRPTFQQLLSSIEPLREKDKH
As to conditions: at 0.1 µM.

Assay [5] deals with T1, Cytoplasmic tyrosine-protein kinase BMX (Homo sapiens). Particulars: at 1 µM.
Assay [6] has as its target Protein-tyrosine kinase 6 (Homo sapiens) (UniProt Q13882). Particulars: at 0.1 µM.
Assay [7] has the same target. Particulars: at 1 µM.
Assay [8] addresses Tyrosine-protein kinase BTK (Homo sapiens) (UniProt Q06187). As to conditions: at 0.1 µM.
The target is the same in assay [9]. As to conditions: at 1 µM.
The target of assay [10] is Tyrosine-protein kinase CSK (Homo sapiens) (UniProt P41240). Particulars: at 0.1 µM.
Tyrosine-protein kinase CSK (Homo sapiens), sequence (P41240 2-450 limits assumed): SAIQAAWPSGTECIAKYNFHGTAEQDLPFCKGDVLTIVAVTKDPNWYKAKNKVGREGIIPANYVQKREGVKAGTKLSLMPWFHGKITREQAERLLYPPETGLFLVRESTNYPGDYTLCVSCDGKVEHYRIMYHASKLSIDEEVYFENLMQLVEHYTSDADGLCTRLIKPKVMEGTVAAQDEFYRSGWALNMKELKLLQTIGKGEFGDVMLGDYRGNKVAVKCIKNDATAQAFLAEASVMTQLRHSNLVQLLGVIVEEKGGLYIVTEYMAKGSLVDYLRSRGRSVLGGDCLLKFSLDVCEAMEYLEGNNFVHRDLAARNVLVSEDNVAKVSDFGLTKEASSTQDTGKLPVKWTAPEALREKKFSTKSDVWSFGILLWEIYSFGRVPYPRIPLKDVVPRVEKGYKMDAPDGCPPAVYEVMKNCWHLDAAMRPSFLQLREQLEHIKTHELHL
The target is the same in assay [11]. Particulars: at 1 µM.
For assay [12], the target named is T2, Discoidin domain-containing receptor 2 (Homo sapiens) (UniProt Q16832).
T2 sequence (whole entry): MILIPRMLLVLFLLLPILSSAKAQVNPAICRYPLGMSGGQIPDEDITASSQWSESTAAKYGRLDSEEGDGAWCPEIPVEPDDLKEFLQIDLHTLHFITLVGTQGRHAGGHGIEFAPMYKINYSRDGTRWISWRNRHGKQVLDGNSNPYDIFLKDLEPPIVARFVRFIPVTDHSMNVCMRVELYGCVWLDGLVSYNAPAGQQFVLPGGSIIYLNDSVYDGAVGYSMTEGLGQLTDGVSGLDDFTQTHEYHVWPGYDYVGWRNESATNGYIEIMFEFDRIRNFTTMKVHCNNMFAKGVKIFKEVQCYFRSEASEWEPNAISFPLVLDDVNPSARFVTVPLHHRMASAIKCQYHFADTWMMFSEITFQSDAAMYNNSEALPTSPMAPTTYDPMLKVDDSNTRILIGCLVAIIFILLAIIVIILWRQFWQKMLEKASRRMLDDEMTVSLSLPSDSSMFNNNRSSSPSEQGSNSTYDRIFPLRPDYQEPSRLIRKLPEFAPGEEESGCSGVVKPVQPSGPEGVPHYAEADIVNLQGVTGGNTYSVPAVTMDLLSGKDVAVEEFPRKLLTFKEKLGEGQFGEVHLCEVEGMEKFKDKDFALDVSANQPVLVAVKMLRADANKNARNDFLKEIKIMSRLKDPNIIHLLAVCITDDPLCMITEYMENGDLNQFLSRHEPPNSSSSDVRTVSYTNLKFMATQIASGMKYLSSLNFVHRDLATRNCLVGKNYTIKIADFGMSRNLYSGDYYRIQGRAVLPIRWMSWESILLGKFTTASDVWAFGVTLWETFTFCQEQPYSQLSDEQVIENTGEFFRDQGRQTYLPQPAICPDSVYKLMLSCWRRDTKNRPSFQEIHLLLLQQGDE
As to conditions: at 0.1 µM.

Assay [13] has as its target T2, Discoidin domain-containing receptor 2 (Homo sapiens). As to conditions: at 1 µM.
Assay [14] concerns the target Epidermal growth factor receptor (Homo sapiens) (UniProt P00533). Particulars: at 0.1 µM.
For assay [15] the target is unchanged. As to conditions: at 1 µM.
Assay [16] deals with Epidermal growth factor receptor (Homo sapiens), P00533 [L858R]. Particulars: at 0.1 µM.
Epidermal growth factor receptor (Homo sapiens), P00533 [L858R], sequence (P00533 whole entry L858R): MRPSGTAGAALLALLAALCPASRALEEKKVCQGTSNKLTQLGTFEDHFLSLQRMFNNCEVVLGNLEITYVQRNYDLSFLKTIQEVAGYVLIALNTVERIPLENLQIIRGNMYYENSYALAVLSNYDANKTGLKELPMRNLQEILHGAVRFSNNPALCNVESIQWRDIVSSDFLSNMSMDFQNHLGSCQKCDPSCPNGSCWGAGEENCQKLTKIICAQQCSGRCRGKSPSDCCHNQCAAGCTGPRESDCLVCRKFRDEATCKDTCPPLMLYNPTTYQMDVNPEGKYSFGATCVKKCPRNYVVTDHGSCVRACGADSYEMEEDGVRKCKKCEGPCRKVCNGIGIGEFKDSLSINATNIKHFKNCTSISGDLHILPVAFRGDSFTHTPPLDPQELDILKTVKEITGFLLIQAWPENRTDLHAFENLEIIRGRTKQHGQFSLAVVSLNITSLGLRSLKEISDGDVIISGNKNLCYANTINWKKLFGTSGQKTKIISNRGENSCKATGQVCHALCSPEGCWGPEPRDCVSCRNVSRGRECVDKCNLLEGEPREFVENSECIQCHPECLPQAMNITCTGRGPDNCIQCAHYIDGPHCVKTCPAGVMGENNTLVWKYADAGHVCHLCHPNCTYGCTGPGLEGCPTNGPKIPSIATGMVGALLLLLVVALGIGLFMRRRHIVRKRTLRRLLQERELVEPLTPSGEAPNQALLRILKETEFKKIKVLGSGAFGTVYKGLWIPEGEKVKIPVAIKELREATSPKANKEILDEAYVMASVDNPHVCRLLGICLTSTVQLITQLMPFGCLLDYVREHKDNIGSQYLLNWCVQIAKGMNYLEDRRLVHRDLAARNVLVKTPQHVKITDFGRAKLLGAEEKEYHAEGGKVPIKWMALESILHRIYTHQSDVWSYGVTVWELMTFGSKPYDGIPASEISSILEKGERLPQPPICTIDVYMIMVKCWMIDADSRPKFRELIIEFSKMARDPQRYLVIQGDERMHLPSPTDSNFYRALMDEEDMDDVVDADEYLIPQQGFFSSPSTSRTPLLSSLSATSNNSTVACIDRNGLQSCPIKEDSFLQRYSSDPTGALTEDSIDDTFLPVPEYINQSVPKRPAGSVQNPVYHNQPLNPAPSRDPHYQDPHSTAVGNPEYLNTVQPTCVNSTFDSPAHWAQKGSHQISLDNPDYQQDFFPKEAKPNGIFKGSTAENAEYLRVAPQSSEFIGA
Assay [17] shares this test system. Particulars: at 1 µM.
Assay [18] deals with Epidermal growth factor receptor (Homo sapiens), P00533 [L861Q]. As to conditions: at 0.1 µM.
For assay [19] the test system is unchanged. Particulars: at 1 µM.
Assay [20] concerns Epidermal growth factor receptor (Homo sapiens), P00533 [T790M]. As to conditions: at 0.1 µM.

Epidermal growth factor receptor (Homo sapiens), sequence (P00533 whole entry): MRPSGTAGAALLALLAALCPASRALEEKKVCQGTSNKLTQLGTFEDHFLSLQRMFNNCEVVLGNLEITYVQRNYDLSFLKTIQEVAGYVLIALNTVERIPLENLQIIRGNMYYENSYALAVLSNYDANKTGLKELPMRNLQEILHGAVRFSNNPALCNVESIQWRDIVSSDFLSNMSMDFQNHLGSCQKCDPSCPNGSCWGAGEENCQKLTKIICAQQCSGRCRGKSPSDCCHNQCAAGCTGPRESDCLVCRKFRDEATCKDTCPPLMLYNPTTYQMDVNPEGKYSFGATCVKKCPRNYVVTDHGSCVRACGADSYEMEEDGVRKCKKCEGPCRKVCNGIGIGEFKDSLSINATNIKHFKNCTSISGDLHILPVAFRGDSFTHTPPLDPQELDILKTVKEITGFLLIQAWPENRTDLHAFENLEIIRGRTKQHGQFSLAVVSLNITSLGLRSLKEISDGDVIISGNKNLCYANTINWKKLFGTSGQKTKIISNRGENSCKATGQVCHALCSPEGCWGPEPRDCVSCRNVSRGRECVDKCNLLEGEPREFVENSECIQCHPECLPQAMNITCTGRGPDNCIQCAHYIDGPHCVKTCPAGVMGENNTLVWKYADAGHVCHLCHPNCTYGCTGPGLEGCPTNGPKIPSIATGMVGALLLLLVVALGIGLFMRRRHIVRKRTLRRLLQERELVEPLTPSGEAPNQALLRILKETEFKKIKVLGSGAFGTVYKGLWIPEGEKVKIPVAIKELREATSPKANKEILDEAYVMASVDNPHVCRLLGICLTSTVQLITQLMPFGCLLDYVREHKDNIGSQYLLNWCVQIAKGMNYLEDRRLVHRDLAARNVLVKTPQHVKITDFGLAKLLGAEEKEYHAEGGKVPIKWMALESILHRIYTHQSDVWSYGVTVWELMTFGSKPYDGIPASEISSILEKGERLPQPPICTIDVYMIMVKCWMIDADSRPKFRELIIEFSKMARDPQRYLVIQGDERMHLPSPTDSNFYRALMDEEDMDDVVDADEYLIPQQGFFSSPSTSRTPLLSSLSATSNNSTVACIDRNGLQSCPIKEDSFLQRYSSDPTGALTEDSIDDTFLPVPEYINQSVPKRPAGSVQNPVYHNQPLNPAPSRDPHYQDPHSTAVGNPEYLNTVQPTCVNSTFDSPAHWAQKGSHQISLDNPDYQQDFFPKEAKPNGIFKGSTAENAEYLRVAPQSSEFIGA
Tyrosine-protein kinase Blk (Homo sapiens), sequence (P51451 2-505 limits assumed): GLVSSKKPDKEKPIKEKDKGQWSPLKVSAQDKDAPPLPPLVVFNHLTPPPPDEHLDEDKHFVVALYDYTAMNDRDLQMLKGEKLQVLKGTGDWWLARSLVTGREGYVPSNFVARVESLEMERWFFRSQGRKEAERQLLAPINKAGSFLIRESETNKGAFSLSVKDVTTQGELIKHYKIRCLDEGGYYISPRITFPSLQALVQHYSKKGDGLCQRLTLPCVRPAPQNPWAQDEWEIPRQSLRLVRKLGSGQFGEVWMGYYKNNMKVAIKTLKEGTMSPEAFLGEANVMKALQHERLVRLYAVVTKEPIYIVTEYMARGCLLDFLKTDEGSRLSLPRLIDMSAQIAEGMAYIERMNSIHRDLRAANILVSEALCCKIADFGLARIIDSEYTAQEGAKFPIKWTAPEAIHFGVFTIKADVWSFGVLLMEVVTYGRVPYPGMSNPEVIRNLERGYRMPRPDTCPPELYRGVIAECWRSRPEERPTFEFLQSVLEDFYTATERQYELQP
Tyrosine-protein kinase receptor UFO (Homo sapiens), sequence (P30530 whole entry): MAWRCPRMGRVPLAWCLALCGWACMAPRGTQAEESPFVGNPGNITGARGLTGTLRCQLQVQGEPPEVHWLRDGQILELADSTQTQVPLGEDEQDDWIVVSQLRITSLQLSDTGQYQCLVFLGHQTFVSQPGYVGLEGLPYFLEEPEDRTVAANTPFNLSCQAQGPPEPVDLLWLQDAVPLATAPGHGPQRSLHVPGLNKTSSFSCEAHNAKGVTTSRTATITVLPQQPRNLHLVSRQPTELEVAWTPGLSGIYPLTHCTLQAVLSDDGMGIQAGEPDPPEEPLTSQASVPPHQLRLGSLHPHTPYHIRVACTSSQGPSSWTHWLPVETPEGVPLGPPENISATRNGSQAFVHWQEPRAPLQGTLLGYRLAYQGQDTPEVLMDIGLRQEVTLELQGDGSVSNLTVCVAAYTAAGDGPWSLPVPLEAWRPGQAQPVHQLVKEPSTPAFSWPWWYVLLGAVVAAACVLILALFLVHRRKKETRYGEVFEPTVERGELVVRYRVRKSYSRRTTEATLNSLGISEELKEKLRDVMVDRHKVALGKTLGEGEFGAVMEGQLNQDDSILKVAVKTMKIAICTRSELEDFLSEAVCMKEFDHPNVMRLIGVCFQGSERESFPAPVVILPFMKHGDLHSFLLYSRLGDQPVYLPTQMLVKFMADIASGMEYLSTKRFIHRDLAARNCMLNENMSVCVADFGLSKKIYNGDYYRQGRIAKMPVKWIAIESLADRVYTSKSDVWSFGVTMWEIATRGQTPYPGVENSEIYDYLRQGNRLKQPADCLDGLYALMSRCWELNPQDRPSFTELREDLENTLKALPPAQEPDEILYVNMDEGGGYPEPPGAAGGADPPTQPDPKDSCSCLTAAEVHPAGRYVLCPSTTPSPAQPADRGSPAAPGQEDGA
Tyrosine-protein kinase BTK (Homo sapiens), sequence (Q06187 whole entry): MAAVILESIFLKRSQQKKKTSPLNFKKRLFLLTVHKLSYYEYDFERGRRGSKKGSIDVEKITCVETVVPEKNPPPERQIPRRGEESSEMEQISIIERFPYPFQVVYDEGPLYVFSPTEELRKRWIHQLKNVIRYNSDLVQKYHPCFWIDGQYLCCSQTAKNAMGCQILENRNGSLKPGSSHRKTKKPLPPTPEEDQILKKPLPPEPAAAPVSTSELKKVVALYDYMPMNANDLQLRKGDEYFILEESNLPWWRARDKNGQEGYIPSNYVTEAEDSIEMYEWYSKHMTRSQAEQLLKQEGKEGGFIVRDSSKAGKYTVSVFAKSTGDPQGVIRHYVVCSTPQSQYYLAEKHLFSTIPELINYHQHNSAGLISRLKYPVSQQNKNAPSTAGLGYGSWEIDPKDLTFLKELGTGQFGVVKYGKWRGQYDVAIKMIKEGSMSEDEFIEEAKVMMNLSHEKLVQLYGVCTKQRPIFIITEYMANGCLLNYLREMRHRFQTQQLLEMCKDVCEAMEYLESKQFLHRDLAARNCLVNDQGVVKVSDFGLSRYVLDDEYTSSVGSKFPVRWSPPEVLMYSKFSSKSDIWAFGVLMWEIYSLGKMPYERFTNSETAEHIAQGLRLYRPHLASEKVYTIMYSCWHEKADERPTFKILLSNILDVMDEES

Consider `NS(=O)(=O)c1ccc(-c2ccc3c(NC(=O)C4CC4)n[nH]c3c2)cc1`, for which the inhibition in assay [1] is -2.63%; in assay [2] it was 1.89%; in [3], 6.01%; in [4] it was 4.98%; in assay [5], 3.87%; in [6], 0.27%. Moreover, the inhibition is 1.67% in assay [7]; 1.8% in [8]; 1.47% in assay [9]; 6.64% in assay [10]; 2.04% in [11]; 0.39% in assay [12]. Besides, the inhibition came to 1.56% in assay [13]; 1.61% in assay [14]; 5.25% in [15]; 0.79% in assay [16]; 1.74% in [17]; 2.23% in [18]. Moreover, the inhibition was -1.61% in assay [19] and 0.83% in assay [20].

Regarding `CCn1c(-c2nonc2N)nc2c(C#CC(C)(C)O)nc(O[C@@H](CN)c3ccccc3)cc21`, the inhibition was 8.92% in assay [1]; -0.06% in assay [2]; 10.1% in [3]; 2.29% in assay [4]; -1.16% in assay [5]; -1.39% in assay [6]. In addition, the inhibition in assay [7] was -2.85%; in [8], -2.57%; in assay [9], -0.15%; in assay [10], -5%; in assay [11], -5.08%; in assay [12], -0.22%. The inhibition is 0.1% in assay [13]; 1.88% in [14]; 7.41% in assay [15]; -1.92% in assay [16]; 4% in assay [17]; -0.6% in assay [18]. The inhibition in [19] is -1.72%; in [20] it was -1.47%.

In the case of `COc1cc2c(cc1Nc1nc(Nc3ccsc3C(N)=O)c3cc[nH]c3n1)N(C(=O)CN(C)C)CCC2`, the inhibition in assay [1] came to 66.8%; in [2] it was 7.36%; in assay [3] it was 10.6%; in [4], 0.79%; in [5] it was 1.32%; in assay [6], 0.16%. The inhibition in assay [7] was 3.39%; in assay [8] it was 0.44%; in assay [9] it was 1%; in assay [10], -7.26%; in [11] it was -4.71%; in assay [12], 2.81%. For the same compound, the inhibition in assay [13] amounted to 5.59%; in assay [16], 0.26%; in assay [17], 20.5%; in assay [18], 0.9%; in [19] it was 8.73%; in assay [20] it was 8.68%.

With `Nc1nonc1-c1nc2cnccc2n1C1CCCCC1`, the inhibition is 4.86% in assay [1]; -1.07% in assay [2]; 0.24% in assay [3]; 1.92% in assay [4]; -1.58% in [5]; -5.22% in assay [6]. Besides, the inhibition was -3% in [7]; -0.64% in [8]; -0.36% in assay [9]; -1.78% in assay [10]; -6.81% in assay [11]; 0.11% in assay [12]. Moreover, the inhibition in assay [13] is 1.77%; in [14], 1.9%; in assay [15], 7.55%; in assay [16], 0.62%; in assay [17], 0.1%; in assay [18] it was -0.81%. Besides, the inhibition in assay [19] is -3.23%; in assay [20], -2.97%.

As to `COc1cccc(COc2cc(-n3cnc4ccccc43)sc2C(N)=O)c1`, the inhibition in assay [1] is -0.71%; in assay [2], 0.3%; in assay [3], -1.09%; in assay [4] it was -0.68%; in assay [5], -1.24%; in assay [6] it was -0.05%. For the same compound, the inhibition in assay [7] is 1.34%; in [8] it was 0.36%; in assay [9] it was -0.76%; in assay [10], -1.48%; in [11], 0.56%; in assay [12], -1.78%. Moreover, the inhibition in [13] is -0.4%; in assay [14], -1.6%; in assay [15], 1.95%; in assay [16], -4.25%; in [17], 2.72%; in [18], -1.17%. Also, the inhibition in assay [19] was -0.04%; in assay [20] it was -1.14%.

As to `CCn1c(-c2nonc2N)nc2c(C#CC(C)(C)O)ncc(OC[C@@H]3CCCN3)c21`, the inhibition is 0.17% in assay [1]; 2.44% in [2]; 1.76% in assay [3]; 1.21% in [4]; -0.7% in [5]; 3.05% in assay [6]. In addition, the inhibition in assay [7] was 2.47%; in assay [8], 0.66%; in [9], 1.17%; in assay [10], -1.37%; in assay [11] it was -0.82%; in assay [12], 1.15%. For the same compound, the inhibition in [13] is 2.67%; in [14], -1.23%; in [15], 1.8%; in [16], -0.72%; in assay [17], 2.58%; in assay [18] it was -0.11%. Besides, the inhibition in assay [19] was -1.31%; in [20], -0.72%.

As for `Fc1ccc(-c2ncn(C3CCNCC3)c2-c2ccnc(Oc3ccccc3)n2)cc1`, the inhibition in assay [1] is -3.54%; in [2], -3.23%; in assay [3] it was -0.29%; in assay [4] it was 0.89%; in assay [5], 2.13%; in assay [6] it was 2.9%. The inhibition in [7] is 3.59%; in assay [8], -4.26%; in [9], -4.63%; in assay [10], 1.9%; in assay [11], 3.34%; in [12], 1.18%. Further, the inhibition was 1.96% in assay [13]; 8.94% in [14]; 11.7% in assay [15]; 3.24% in [16]; 12.9% in assay [17]; 3.69% in [18]. Further, the figures for the inhibition in assay [19] and in assay [20] were 6.82% and 0.12%, respectively.

One may read the inhibition as the drop in the measured response relative to a control, in per cent.
